Results filed as inconclusive are left out. Activity calls are given as the source filed them. The calls were made as follows, unless noted: active = hit-call score of the fitted dose curve at least 0.9, where 1 is the maximum; inconclusive = response in the unintended direction; inactive = score below 0.9.
Legend:
[1] = Tanguay_ZF_120hpf_YSE_legacy: (Legacy) Oregon State University Tanguay Lab 120 Hour Post-fertilization zebrafish Assay for Yolk Sac Edema (AID 2283634);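 as to AC50: actives raise the incidence of yolk sac edema above the DMSO baseline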
Outline: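 Tropical 5D wild-type embryos, dechorionated with pronase at 4 hpf, were exposed singly from 6 hpf to 120 hpf under static, sealed, dark conditions at 28C with 0.64% DMSO final. Yolk sac edema was scored present/absent by brightfield microscopy.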

[2] = Tanguay_ZF_120hpf_AXIS_legacy: (Legacy) Oregon State University Tanguay Lab 120 Hour Post-fertilization zebrafish Assay for Body Axis Malformation (AID 2283635);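 as to AC50: potency for an increased fraction of larvae scored with body axis malformation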
Outline: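 Tropical 5D wild-type zebrafish embryos, dechorionated with pronase at 4 hpf, were placed singly in wells at 6 hpf and exposed statically to test chemical (0.64% DMSO final) at 28C until 120 hpf, then scored by brightfield for body axis defects.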

[3] = Tanguay_ZF_120hpf_EYE_legacy: (Legacy) Oregon State University Tanguay Lab 120 Hour Post-fertilization zebrafish Assay for Eye Malformation (AID 2283636);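 also: binary presence or absence of eye malformation scored by brightfield in 120 hpf larvae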
Outline: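 Dechorionated Tropical 5D zebrafish embryos, one per well from 6 hpf, static exposure to 120 hpf at 28C, 0.64% DMSO. Eye malformation scored present/absent by brightfield; dead embryos not scored.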

[4] = Tanguay_ZF_120hpf_SNOU_legacy: (Legacy) Oregon State University Tanguay Lab 120 Hour Post-fertilization zebrafish Assay for Snout Malformation (AID 2283637)
Outline: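 Dechorionated tropical 5D wild-type zebrafish embryos exposed statically from 6 to 120 hpf at 28C, one per well, in 0.64% DMSO. Snout malformation scored as present/absent by brightfield at 120 hpf; dead embryos not scored.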

[5] = Tanguay_ZF_120hpf_JAW_legacy: (Legacy) Oregon State University Tanguay Lab 120 Hour Post-fertilization zebrafish Assay for Jaw Malformation (AID 2283638)
Outline: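 Tropical 5D wild-type embryos, dechorionated with pronase at 4 hpf, were placed singly per well at 6 hpf and statically exposed at 28C until 120 hpf (0.64% DMSO final). Jaw malformation scored as present/absent by brightfield microscopy at 120 hpf, analyzed relative to DMSO.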

[6] = Tanguay_ZF_120hpf_OTIC_legacy: (Legacy) Oregon State University Tanguay Lab 120 Hour Post-fertilization zebrafish Assay for Otic Vesicle Malformation (AID 2283639)
Outline: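 Tropical 5D wild-type zebrafish embryos were exposed statically in sealed, foil-covered plates at 28C until 120 hpf, with 0.64% (vol/vol) DMSO final. Otic vesicle malformation was scored present/absent by brightfield microscopy, with DMSO as baseline.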

[7] = Tanguay_ZF_120hpf_PE_legacy: (Legacy) Oregon State University Tanguay Lab 120 Hour Post-fertilization zebrafish Assay for Pericardial Edema (AID 2283640);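 as to AC50: potency for increased incidence of pericardial edema versus DMSO baseline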
Outline: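 Tropical 5D wild-type zebrafish embryos were exposed statically to 120 hpf at 28C, sealed and foil-covered, in 0.64% DMSO final. Pericardial edema was scored present/absent by brightfield microscopy; dead embryos were not scored.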

[8] = Tanguay_ZF_120hpf_SOMI_legacy: (Legacy) Oregon State University Tanguay Lab 120 Hour Post-fertilization zebrafish Assay for Somite Malformation (AID 2283647)
Outline: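 Tropical 5D wild-type zebrafish embryos, dechorionated with pronase at 4 hpf, were placed singly at 6 hpf and statically exposed until 120 hpf at 28C in 0.64% DMSO. Somite malformation was scored present/absent by brightfield microscopy versus DMSO.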

[9] = Tanguay_ZF_120hpf_PFIN_legacy: (Legacy) Oregon State University Tanguay Lab 120 Hour Post-fertilization zebrafish Assay for Pectoral Fin Malformation (AID 2283648);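 also: each larva judged yes or no for fin defect by brightfield with dead larvae skipped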
Outline: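 Dechorionated Tropical 5D wild-type zebrafish embryos, one per well, statically exposed from 6 to 120 hpf at 28C with 0.64% DMSO final. Pectoral fin malformation scored present/absent by brightfield at 120 hpf; not scored in dead embryos.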

[10] = Tanguay_ZF_120hpf_CFIN_legacy: (Legacy) Oregon State University Tanguay Lab 120 Hour Post-fertilization zebrafish Assay for Caudal Fin Malformation (AID 2283649)
Outline: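 Tropical 5D wild-type embryos, dechorionated with pronase at 4 hpf, were placed singly in wells at 6 hpf and statically exposed to compound at 28C until 120 hpf (0.64% DMSO). Caudal fin malformation was scored present/absent by brightfield microscopy.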

[11] = Tanguay_ZF_120hpf_CIRC_legacy: (Legacy) Oregon State University Tanguay Lab 120 Hour Post-fertilization zebrafish Assay for Circulatory Malformation (AID 2283651)
Outline: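 Tropical 5D wild-type embryos, dechorionated with pronase at 4 hpf, were placed singly in wells at 6 hpf and exposed statically at 28C to 120 hpf (0.64% DMSO final). Circulatory malformation was scored present/absent by brightfield microscopy.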

[12] = Tanguay_ZF_120hpf_SWIM_legacy: (Legacy) Oregon State University Tanguay Lab 120 Hour Post-fertilization zebrafish Assay for Swim Bladder Malformation (AID 2283654);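 also: swim bladder malformation in each larva scored yes or no under brightfield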
Outline: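 Dechorionated wild-type Tropical 5D zebrafish embryos, one per well from 6 hpf, were statically exposed at 28C until 120 hpf in 0.64% DMSO. Swim bladder malformation scored as present/absent by brightfield microscopy; not scored in dead larvae.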

[13] = Tanguay_ZF_120hpf_TRUN_legacy: (Legacy) Oregon State University Tanguay Lab 120 Hour Post-fertilization zebrafish Assay for Truncated Body (AID 2283655)
Outline: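 Tropical 5D wild-type embryos, dechorionated with pronase at 4 hpf, were placed singly in wells at 6 hpf and statically exposed at 28C until 120 hpf, final DMSO 0.64%. Truncated body was scored present/absent by brightfield microscopy.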

[14] = Tanguay_ZF_120hpf_NC_legacy: (Legacy) Oregon State University Tanguay Lab 120 Hour Post-fertilization zebrafish Assay for Notochord and Tail Malformation (AID 2283656)
Outline: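 Dechorionated 5D zebrafish, 1/well from 6 hpf; static exposure to 120 hpf, 28C, sealed, dark; final DMSO 0.64% v/v. NC scored binary (present/absent); dead embryos not scored. Fit vs DMSO baseline, gain direction.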

[15] = Tanguay_ZF_120hpf_BRAI_legacy: (Legacy) Oregon State University Tanguay Lab 120 Hour Post-fertilization zebrafish Assay for Brain Malformation (AID 2283641)
Outline: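 Tropical 5D wild-type zebrafish embryos were exposed statically in sealed, foil-covered plates at 28C until 120 hpf, with 0.64% (vol/vol) final DMSO. Brain malformation was scored present/absent by brightfield microscopy, relative to DMSO baseline.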

[16] = Tanguay_ZF_120hpf_PIG_legacy: (Legacy) Oregon State University Tanguay Lab 120 Hour Post-fertilization zebrafish Assay for Pigmentation Malformation (AID 2283650)
Outline: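 Dechorionated Tropical 5D wild-type embryos, one per well from 6 hpf, statically exposed at 28C in the dark until 120 hpf, 0.64% DMSO final. Pigmentation scored present/absent by brightfield microscopy; dead embryos not scored; fitted versus DMSO.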

[17] = read-out: solute carrier (SLC22A6), SLC22A6 (gene 9356); assay: LTEA_HepaRG_SLC22A6: Life Technologies and Expression Analysis (LTEA) Assay for solute carrier (SLC22A6) using HepaRG (AID 2283653; active = hit-call score of the fitted dose curve at least 0.9, where 1 is the maximum; inactive = score below 0.9); conditions: mRNA level, 48 h; actives raise or lower the signal
Outline: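 Differentiated human HepaRG cells were exposed for 48 h in serum-free induction medium to eight concentrations (top 100 uM, half-log steps, 0.5% DMSO), in duplicate. SLC22A6 mRNA was quantified by qRT-PCR, normalised to ACTB, GAPDH and POLR2A, and fitted bidirectionally against DMSO.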

[18] = read-out: solute carrier (SLC10A1), SLC10A1 (gene 6554); assay: LTEA_HepaRG_SLC10A1: Life Technologies and Expression Analysis (LTEA) Assay for solute carrier (SLC10A1) using HepaRG (AID 2283657; active = hit-call score of the fitted dose curve at least 0.9, where 1 is the maximum; inactive = score below 0.9); conditions: mRNA level, 48 h; actives raise or lower the signal
Outline: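 HepaRG cells (single lot) exposed 48 h in serum-free induction medium, 8-point half-log series from 100 uM top in 0.5% DMSO, duplicate. SLC10A1 mRNA by qRT-PCR normalised to ACTB, GAPDH, POLR2A; bidirectional fit versus DMSO.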

[19] = read-out: matrix metalloproteinase-1 (MMP1), MMP1 (gene 4312); assay: LTEA_HepaRG_MMP1: Life Technologies and Expression Analysis (LTEA) Assay for matrix metalloproteinase-1 (MMP1) using HepaRG (AID 2283658; active = hit-call score of the fitted dose curve at least 0.9, where 1 is the maximum; inactive = score below 0.9); conditions: mRNA level, 48 h; actives raise or lower the signal
Outline: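 Differentiated HepaRG cells, plated 48 h then switched to serum-free induction medium, were exposed in duplicate for 48 h to eight half-log concentrations up to 100 uM in 0.5% DMSO; MMP1 mRNA measured by qRT-PCR, normalized to ACTB, GAPDH, POLR2A.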

[20] = read-out: kallikrein-3 (KLK3), KLK3 (gene 354); assay: LTEA_HepaRG_KLK3: Life Technologies and Expression Analysis (LTEA) Assay for kallikrein-3 (KLK3) using HepaRG (AID 2283652; active = hit-call score of the fitted dose curve at least 0.9, where 1 is the maximum; inactive = score below 0.9); conditions: mRNA level, 48 h; actives raise or lower the signal
Outline: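 Differentiated human HepaRG cells in serum-free induction medium exposed 48 h in duplicate, eight-point half-log series from 100 uM in 0.5% DMSO. KLK3 mRNA by qRT-PCR, normalised to ACTB, GAPDH, POLR2A; bidirectional fit versus DMSO.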

Measured: AC50

CCOc1cccc(C2(N3CCN(c4ccccc4)CC3)CCC(C)CC2)c1 (stereo not given)
not listed: [15] | [16] | [17] | [18] | [19] | [20]
inactive: all other assays above

c1ccc2c(c1)oc1ccccc12
not listed: [12] | [15] | [16] | [17] | [18] | [19] | [20]
inactive: all other assays above

c1ccc(N=Nc2ccccc2)cc1
inactive: [1] | [2] | [3] | [4] | [5] | [6] | [7] | [9] | [10] | [14]

O=P(OCCCl)(OCCCl)OCCCl
not listed: [7] | [11] | [14] | [17] | [18] | [19] | [20]
inactive: all other assays above

Cc1cccc(N)c1N
active: [1] 10.6 µM | [2] 27.8 µM | [7] 54 µM
not listed: [15] | [16] | [17] | [18] | [19] | [20]
inactive: all other assays above

CCC(C)c1ccc(O)cc1 (stereo not given)
not listed: [15] | [16] | [17] | [18] | [19] | [20]
inactive: all other assays above

Cc1cc(N=Nc2ccccc2C)ccc1N
active: [7] 55.7 µM | [13] 48.2 µM
not listed: [8] | [10] | [15] | [17] | [18] | [19] | [20]
inactive: all other assays above

Nc1ccc(Cl)cc1N
active: [18] 20.9 µM | [19] 50 µM
not listed: [14] | [15] | [16] | [20]
inactive: all other assays above

C1=Cc2cccc3cccc1c23
not listed: [15] | [16]
inactive: all other assays above

O=C1CCCO1
not listed: [14] | [15] | [16] | [17] | [18] | [19] | [20]
inactive: all other assays above

CCCCOC(=O)c1ccccc1C(=O)OCc1ccccc1
not listed: [12] | [15] | [16] | [17] | [18] | [19] | [20]
inactive: all other assays above

c1ccc(C2CO2)cc1 (stereo not given)
not listed: [15] | [16] | [17] | [18] | [19] | [20]
inactive: all other assays above

— PubChem BioAssay (EPA / NIEHS)
